Test results published in PubChem BioAssay (NCI).
About 79,000 compounds went through this panel and 15% of them were active in at least one assay; those are over-represented in the sample as a whole. No stated cut-off is given here; in the data, active means growth inhibition above about 70%; inactive means the rest.

Key:
[1] = NCI Yeast Anticancer Drug Screen. Data for the rad50 strain (AID 155);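 further: 0% = growth of vehicle-only cultures of the same strain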; settings: S. cerevisiae rad50 strain growth inhibition; at 50.0 µM; stronger effect = higher value
How it was run: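 Inhibition values express reduced yeast growth in compound-treated cultures relative to vehicle-treated controls.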

[2] = NCI Yeast Anticancer Drug Screen. Data for the mec2-1 strain (AID 157); settings: S. cerevisiae mec2-1 strain, at 50.0 µM, stronger effect = higher value
How it was run: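 Readout is yeast growth inhibition, normalised to vehicle-treated controls, in the mec2-1 strain exposed to compound.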

[3] = NCI Yeast Anticancer Drug Screen. Data for the sgs1 mgt1 strain (AID 161);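 further: 0% = growth of cultures given vehicle only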; settings: S. cerevisiae sgs1 mgt1 strain, at 50.0 µM, stronger effect = higher value
How it was run: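 Yeast cells carrying a defined DNA-repair defect were exposed to test compounds. Growth inhibition was measured relative to vehicle-treated controls.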

[4] = NCI Yeast Anticancer Drug Screen. Data for the cln2 rad14 strain (AID 165);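 further: 0% = growth equal to vehicle treated cultures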; settings: S. cerevisiae cln2 rad14 strain, at 50.0 µM, stronger effect = higher value
How it was run: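 Relative to vehicle controls, growth inhibition of compound-treated cln2 rad14 yeast was recorded.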

[5] = NCI Yeast Anticancer Drug Screen. Data for the bub3 strain (AID 167); settings: S. cerevisiae bub3 mutant strain, at 50.0 µM, stronger effect = higher value
How it was run: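 Steps: expose the mutant yeast strain to compound; grow alongside vehicle-treated cultures; measure growth; express inhibition against the vehicle cultures.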

[6] = NCI Yeast Anticancer Drug Screen. Data for the mlh1 rad18 strain (AID 175); settings: S. cerevisiae mlh1 rad18 strain growth inhibition; at 50.0 µM; stronger effect = higher value
How it was run: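 Test agents were incubated with a yeast strain of defined genotype (DNA damage repair defect). Inhibition of growth was derived by comparison with vehicle-exposed cultures.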

Measured: growth inhibition

O=C(NCC1(O)CCCCC1)c1ccccc1
inactive: [1] 3.65% | [2] -14.2% | [3] -5.55% | [4] -8.35% | [5] 3.8% | [6] 1.3%

CN(C)c1ccc(C2NC(c3ccccc3)c3c(ccc4ccccc34)O2)cc1 (stereo unspecified)
inactive: [1] 8.5% | [2] 2.45% | [3] -12.7% | [4] -22.8% | [5] 2.5% | [6] 0.95%

O=C(COc1ccc(Cl)cc1C(=O)O)NCc1cccc2ccccc12
inactive: [1] -0.2% | [2] 36% | [3] 41.8% | [4] 0.9% | [5] 46% | [6] 31.6%

CC(C)NCCN
inactive: [1] 17.4% | [2] 0.3% | [3] 18.8% | [4] 11.3% | [5] 12.7% | [6] 23.4%

COc1cc2c(cc1OC)[C@H]1Cc3cc(OC)c(OC)cc3[C@@H](C2)N1C(C)=O
inactive: [1] -2.1% | [2] -11.2% | [3] -16.6% | [4] 22.6% | [5] 20.9% | [6] -3.6%

Cc1ncc(CO)c(/C=N\NC(N)=S)c1O
inactive: [1] 9.85% | [2] 4.7% | [3] 8.3% | [4] -48.5% | [5] -39.1% | [6] -7.25%

COc1ccc(C(=O)c2ccc(OC)cc2OC)cc1
inactive: [1] -4.15% | [2] 1.7% | [3] 21.4% | [4] -23.1% | [5] 3.05% | [6] 1.3%

O=[N+]([O-])c1ccc(CN(Cc2ccc([N+](=O)[O-])cc2)c2ccc3c(c2)C(O)c2ccccc2-3)cc1 (stereo unspecified)
inactive: [1] 9.95% | [2] 1% | [3] 7.8% | [4] 7.85% | [5] 1.8% | [6] 12.2%

CCN(CC)c1ccc(NC(=O)CCl)cc1
inactive: [1] -3.95% | [2] -12.5% | [3] -13% | [4] 1.45% | [5] -15.8% | [6] 8.2%

COc1ccc(C=Nc2ccc(Cl)cc2)cc1
inactive: [1] -11.5% | [2] -25.2% | [3] 4.45% | [4] -18.7% | [5] 2.55% | [6] 3.55%

Cc1cccc(N/N=C2\CCSc3ccccc32)c1
inactive: [1] 17.9% | [2] 8.45% | [3] 3.35% | [4] 5.95% | [5] 3.75% | [6] 4%

O=C(NCCCCCCCCNC(=O)c1cccc2ccccc12)c1cccc2ccccc12
inactive: [1] 14.2% | [2] 25% | [3] 2.8% | [4] -9.25% | [5] -10.4% | [6] 16.8%

COc1ccc(NC(=O)Nc2cc(Cl)ccc2C)c(Cl)c1
inactive: [1] 0.7% | [2] 36% | [3] 29.8% | [4] -3.35% | [5] 30.4% | [6] 29.9%

CCCCOS(=O)(=O)c1ccc([N+](C)(C)C)cc1
inactive: [1] 3.9% | [2] 1.75% | [3] -10.6% | [4] 12.2% | [5] 0.6% | [6] -7%

CCCCC(CC)C(=S)N1CCOCC1 (stereo unspecified)
inactive: [1] 0.95% | [2] -30.4% | [3] -18.8% | [4] 7.25% | [5] -4.65% | [6] -9.25%

Cc1cc2nc(/N=C/c3nc(O)c(C)[nH]3)[nH]c2cc1C
inactive: [1] 33.2% | [2] 22.4% | [3] 59% | [4] 20.4% | [5] 14.1% | [6] 56%

Cc1ccc(C(=O)N/N=C/c2ccccc2Cl)cc1
inactive: [1] -3.15% | [2] 49.1% | [3] 33.8% | [4] -20.4% | [5] 34.9% | [6] 26.6%

c1ccc(-c2cc3nc4ccccc4nc3o2)cc1
inactive: [1] -6.65% | [2] -10.6% | [3] -13% | [4] 1.6% | [5] 2.15% | [6] -4.4%

COc1cccc2c1C(=O)C1(O)CCCCC21 (stereo unspecified)
inactive: [1] -55.8% | [2] -41.6% | [3] -65.3% | [4] -21.4% | [5] -59.5% | [6] -25.7%

CCOC(=O)C1(C(F)(F)F)N=C(CC)OC(N2CCOCC2)=N1 (stereo unspecified)
inactive: [1] -23.9% | [2] -12.6% | [3] -18.7% | [4] 10.1% | [5] -16% | [6] -27.1%

CCCSc1ncnc2c1ncn2COC(=O)NC
inactive: [1] 15.1% | [2] -11.4% | [3] 5.2% | [4] 5.15% | [5] 11.3% | [6] -2.8%

CC(C(O)C(F)(F)F)[N+](=O)[O-] (stereo unspecified)
inactive: [1] -1.7% | [2] -4.5% | [3] 8.65% | [4] -5.2% | [5] -2.05% | [6] 17.2%

NS(=O)(=O)c1ccc(NC(=S)/N=C\c2c(O)[nH]c(=O)[nH]c2=O)cc1
inactive: [1] -13% | [2] -16.3% | [3] -18.3% | [4] 15.7% | [5] -12.6% | [6] -11%

COc1ccc2nc3cc(Cl)ccc3c(NCCNCC(C)(C)O)c2c1
inactive: [1] 23.4% | [2] 15.8% | [3] 18.5% | [4] 63.8% | [5] 27.1% | [6] 22.1%

O=C1OC(=O)C2C3CCC(O3)C12 (stereo unspecified)
inactive: [1] 13.9% | [2] 7.4% | [3] 4.75% | [4] -0.8% | [5] -0.5% | [6] -5%

O=C1NC(c2cccc3c2OCO3)N=C2Oc3ccccc3C=C12 (stereo unspecified)
inactive: [1] 9.95% | [2] 1.95% | [3] 9.45% | [4] 7.8% | [5] -4.05% | [6] -10.6%

N#CC1(Nc2ccc(-c3ccc(NC4(C#N)CCCC4)cc3)cc2)CCCC1
inactive: [1] 40.8% | [2] -16.4% | [3] -36.5% | [4] -40.9% | [5] -2.55% | [6] 21.1%

CC(C)SC(=O)C[Si](C)(C)C
inactive: [1] -5.8% | [2] 6.95% | [3] -2.9% | [4] -16.1% | [5] 26.7% | [6] -1.65%

CCOC(=O)NC(Nc1ccc(F)cc1F)(C(F)(F)F)C(F)(F)F
inactive: [1] 12.8% | [2] -23.4% | [3] -15.7% | [4] 10.2% | [5] -14.8% | [6] 1.4%

CC1NC(=O)OC1C(C)(C)C (stereo unspecified)
inactive: [1] 6.95% | [2] -2.8% | [3] -0.75% | [4] -19.1% | [5] -5.4% | [6] -4.55%

COc1ccc(CCNC(=O)c2cccc(Cl)c2)cc1OC
inactive: [1] -7.05% | [2] -28.9% | [3] -23.1% | [4] -44.6% | [5] -22% | [6] -12.2%

CC(C)CC(NC(=O)c1ccccc1C(=O)O)C(N)=O (stereo unspecified)
inactive: [1] -6.7% | [2] 3.5% | [3] 6.65% | [4] -0.15% | [5] 6.2% | [6] -19%

CSc1nc(NC(=O)O)c(N(C(C)=O)C(=O)O)c(=O)n1C
inactive: [1] -15.3% | [2] 0.6% | [3] 4.55% | [4] 19.7% | [5] -9.35% | [6] -13.5%

COCCCCCC(=O)OC
inactive: [1] 5.05% | [2] 17.1% | [3] 6.4% | [4] 4.5% | [5] -7% | [6] 0.5%

Cc1cc2c(C)nn(Cc3ccc(Cl)cc3Cl)c2c(C#N)c1C
inactive: [1] 18.2% | [2] -14.8% | [3] 24.9% | [4] 20.1% | [5] 5.8% | [6] 31.6%

NC1=NC(=S)CS1
inactive: [1] 0.95% | [2] -3.85% | [3] -12.3% | [4] -42.1% | [5] 16.7% | [6] 9.35%
